Bioassay records as filed in PubChem BioAssay.
Rev-erbA mod: modulators of human Rev-erb alpha DNA binding | P20393 | activity, % at 10 µM | Rev-erbα–FITC-DNA binding, fluorescence polarization, 90 min | AID 1259318 | 370,000 compounds, 0.79% hits;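 active means activity above about 14%, limit read from the data; passing the limit was not always enough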
Target sequence (P20393 whole entry, looked up): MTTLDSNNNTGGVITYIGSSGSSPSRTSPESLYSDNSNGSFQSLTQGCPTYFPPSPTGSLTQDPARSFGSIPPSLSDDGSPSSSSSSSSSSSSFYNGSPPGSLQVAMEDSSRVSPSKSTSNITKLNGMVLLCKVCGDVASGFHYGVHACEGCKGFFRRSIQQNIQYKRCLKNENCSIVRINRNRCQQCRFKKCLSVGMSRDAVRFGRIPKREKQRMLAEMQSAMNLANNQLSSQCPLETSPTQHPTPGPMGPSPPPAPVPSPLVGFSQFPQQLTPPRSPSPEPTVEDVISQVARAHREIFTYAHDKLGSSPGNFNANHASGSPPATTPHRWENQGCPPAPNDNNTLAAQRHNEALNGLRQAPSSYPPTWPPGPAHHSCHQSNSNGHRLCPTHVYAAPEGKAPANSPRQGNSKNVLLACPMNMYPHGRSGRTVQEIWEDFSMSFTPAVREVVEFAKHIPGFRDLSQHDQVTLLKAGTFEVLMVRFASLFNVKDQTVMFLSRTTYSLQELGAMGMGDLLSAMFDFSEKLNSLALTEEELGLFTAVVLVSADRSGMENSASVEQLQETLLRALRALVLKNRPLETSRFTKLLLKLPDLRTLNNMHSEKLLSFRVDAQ
DAX1 inh-1: inhibitors of DAX1 repression of SF-1 activated StAR promoter | HEK293T StAR-luciferase reporter, SF-1/DAX-1 repression relief | 370,000 compounds, 1.1% hits | inhibition, % at 6.8 µM | AID 652010;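 active means inhibition above the mean over all tested compounds plus 3 SD, cut at about 3.6% in these data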;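 further: higher inhibition means more luminescence from relief of DAX-1 repression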
ssDAF12 agonist: S. stercoralis DAF-12 activation, primary screen | HEK293 ssDAF-12/GRIP1 lit1-tk-luc reporter, luminescence; % of 3 µM dafachronic acid response | activation, % at 6.8 µM | 370,000 compounds, 1% hits;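 active means activation above the mean over all tested compounds plus 3 SD, cut at about 0.9% in these data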
DAX1 inh-2: inhibits human nuclear receptor DAX1; P51843; HEK293 Gal4-DAX1 luciferase reporter, luminescence; inhibition, % at 6.75 µM; 340,000 compounds, 0.99% hits; AID 504766;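 active means inhibition above the mean over all tested compounds plus 3 SD, cut at about 4.2% in these data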;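 further: inhibition shows as a rise in luminescence from relieved DAX1 repression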
hgDAF12 agonist: hgDAF-12 agonism, primary luciferase screen; HEK293 GAL4-hgDAF12 UAS-luciferase reporter, agonist luminescence; normalized to butyrate control; activation, % at 6.8 µM; 370,000 compounds, 1.8% hits; AID 687014;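 active means activation above a cutoff set at the mean of all screened compounds plus 3 SD, cut at about 10% in these data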
hcDAF12 agonist: activates DAF-12 receptor from parasite H. contortus; HEK293 hcDAF-12 lit1-tk-luc reporter, luminescence; 0% DMSO, 100% Δ7-dafachronic acid; activation, % at 6.8 µM; 370,000 compounds, 1.4% hits;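 active means activation above the mean of all tested compounds plus 3 SD, cut at about 5.5% in these data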
DAX1 conf: confirmation of human DAX1 (NR0B1) inhibitors; shares compounds with DAX1 inh-1; HEK293T StAR-promoter luciferase reporter, SF-1/DAX-1 repression; inhibition, % at 6.8 µM; 2,400 compounds, 87% hits;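 active means inhibition above the average of every tested compound plus 3 SD, cut at about 3.8% in these data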;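 further: active compounds raise luminescence by relieving repression of the StAR reporter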
SF1 mutant ctr: counter-screen for DAX1 inhibitors: nonselective inhibitors with SF-1 AF2 mutant. shares compounds with DAX1 inh-1. HEK293 StAR-luciferase, luminescence. inhibition, % at 6.8 µM. 2,400 compounds, 78% hits. AID 652136;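 active means inhibition above the mean of all tested compounds plus 3 SD, cut at about 3% in these data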
LXR ag: activates human LXR-beta, counter-screen for hcDAF-12 agonists; HEK293 Gal4-LXR tk-luc reporter, luminescence, 24 h; normalized: DMSO 0%, positive control 100%; activation, % at 6.8 µM; shares compounds with hcDAF12 agonist; 3,400 tested, under 10 active;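 active means mean percent activation of the reporter above a cutoff set as the average over tested compounds plus their standard deviation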
hcDAF12 ag: hcDAF-12 agonism, confirmation assay; activation, % at 6.8 µM; shares compounds with hcDAF12 agonist; 3,400 compounds, 61% hits; HEK293 hcDAF-12 lit1-tk-luc reporter, luminescence; % of Δ7-dafachronic acid response;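 active means mean activation across triplicate tests above the threshold derived from the earlier primary screen, cut at about 5.5% in these data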
hgDAF12 ag: hgDAF-12 agonism, confirmation assay. AID 743050. HEK293 GAL4-hgDAF12 luciferase reporter, agonist mode; percent of butyrate response. 3,300 compounds, 80% hits. activation, % at 6.8 µM. shares compounds with hgDAF12 agonist;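 active means mean activation over triplicate wells above the hit cutoff derived from the earlier primary screen, cut at about 11% in these data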
LXR ag 2: activates human LXR-beta, counter-screen for DAF-12 agonists. 3,300 tested, under 10 active. shares compounds with hgDAF12 agonist. activation, % at 6.8 µM. HEK293 Gal4-LXR luciferase reporter, 24 h;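 active means mean activation of the triplicate above a set limit carried over from the primary screen, none filed active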
A number is an active result; – = inactive; · = no result given. Only some compounds are listed: those with a hit (about 4.8% of all), similar ones and a draw of the others.

SMILES | Rev-erbA mod | DAX1 inh-1 | ssDAF12 agonist | DAX1 inh-2 | hgDAF12 agonist | hcDAF12 agonist | DAX1 conf | SF1 mutant ctr | hgDAF12 ag | LXR ag 2 | others
Cc1cc(F)ccc1-c1cc(C(=O)Nc2ccccc2)[nH]n1 | – | 12.0 | 1.5 | · | 20.6 | 11.9 | 15.2 | 5.8 | 20.1 | – | LXR ag=–;hcDAF12 ag=13.9
COc1ccc(NC(=O)CCCNS(=O)(=O)c2ccc3[nH]c(=O)oc3c2)cc1OC | – | – | – | · | – | – | · | · | · | ·
COc1ccccc1NC(=O)Nc1ccc2c(c1)nnn2C | – | – | – | – | – | – | · | · | · | ·
Fc1ccccc1CSc1ncnc2c1ncn2C1CCCO1 (stereo not given) | – | – | – | – | – | – | · | · | · | ·
COc1ccc(OC)c(S(=O)(=O)N(CCc2ccc(OC)c(OC)c2)Cc2cccs2)c1 | – | – | – | · | – | – | · | · | · | ·
CC(/C=N/Nc1nc2ccccc2[nH]1)=C\c1ccccc1 | – | 6.9 | 1.5 | – | 21 | 8.8 | 18 | 7.0 | 23 | – | LXR ag=–;hcDAF12 ag=6.6
CCc1ccc2cc3c(cc2n1)C(=O)c1ccccc1-3 | – | 9.5 | 3.6 | · | 21 | 17 | 11 | 6.4 | 23 | – | LXR ag=–;hcDAF12 ag=16
CC12CN3CC(C)(CN(C1)C3c1ccc3ccccc3c1O)C2=O (stereo not given) | – | – | – | – | – | – | · | · | · | ·
O=C(Nc1ccc2c(c1)CCC2)Nc1ccccc1Cl | – | 8.8 | – | – | 13.7 | – | 9.8 | 7.8 | 21.6 | –
CCOC(=O)c1cc(C)sc1/N=C/C1C(=O)CC(C)(C)CC1=O | – | – | – | – | – | – | · | · | · | ·
O=C(NCCOc1ccccc1F)c1ccc2c(=O)n3c(nc2c1)CCC3 | – | 8.5 | – | – | 15.5 | – | 7.8 | 4.5 | 12.2 | –
COc1cccc(CNC(=O)[C@H]2CCCN2C(=O)[C@H]2CCCN2C(=O)c2cccc(OC)c2)c1 | – | – | – | · | – | – | · | · | · | ·
N#Cc1ccc(/C=C2\CC3(OC(=O)c4ccc(Cl)cc4)CCCN2C3)cc1 (stereo not given) | – | – | – | · | – | – | · | · | · | ·
COC(=O)[C@]12C[C@H](CC(=O)N3CCC(c4ccccc4)CC3)C(=O)N(CCc3ccc(OC)c(OC)c3)C1=C[C@H](C(C)C)O[C@@H]2C1CC1 | – | – | – | · | – | – | · | · | · | ·
CCCCCC[C@H](CC)CN(C(=O)Oc1ccccc1)c1ccccc1 | – | – | – | · | – | – | · | · | · | ·
O=C1Nc2ccccc2N(C(=O)c2c(F)cccc2F)C1c1nc2ccccc2[nH]1 (stereo not given) | – | 13.8 | – | · | 23.3 | – | 4.2 | 3.1 | 10.6 | –
Cc1ccccc1NC(=O)[C@H]1CC(=O)O[C@@H]1c1ccccc1 | – | – | – | · | – | – | · | · | · | ·
O=C(CNC(=O)Cc1ccccc1)N=Nc1c(O)[nH]c2ccccc12 | – | – | – | – | – | – | · | · | · | ·
O=C(Nc1ccc2c(c1)CCC2)c1ccccc1 | – | 5.6 | – | – | 16.9 | 6.0 | 15.0 | 6.5 | 19.2 | –
CCCCSc1ncnc2c1ncn2C1CCCCO1 (stereo not given) | – | 5.4 | – | 5.9 | 16.7 | – | 10.7 | 6.0 | 16.2 | –
Cc1nnc(SCC(=O)NC2CCCCC2)n1N | – | – | – | – | – | – | · | · | · | ·
O=C(C(=O)N1CCC(CNC(=O)c2sc3ccccc3c2Cl)CC1)c1cccs1 | – | – | – | · | – | – | · | · | · | ·
OC(c1ccc(F)cc1)c1nc(-c2cnc3ccccc3c2)cs1 (stereo not given) | – | 5.1 | – | · | 16.1 | 6.6 | 11.0 | 8.1 | 19.2 | – | LXR ag=–;hcDAF12 ag=7.9
C[C@H]1[C@@H](C(=O)N2CCCC2)Cc2nc3ccccc3nc2C[C@@H]1c1ccccc1 | – | – | – | · | – | – | · | · | · | ·
O=c1c2c(nc3cc(-c4cccc(Cl)c4)[nH]n13)CCC2 | – | 5.5 | – | – | 15 | – | 16 | 6.7 | 14 | –
SMILES | Rev-erbA mod | DAX1 inh-1 | ssDAF12 agonist | DAX1 inh-2 | hgDAF12 agonist | hcDAF12 agonist | DAX1 conf | SF1 mutant ctr | hgDAF12 ag | LXR ag 2 | others
CCN(CC)c1ccc(N=Nc2nn(C)c(C)c2[N+](=O)[O-])cc1 | – | 4.7 | 1.2 | – | 16 | – | 14 | 5.2 | 15 | –
Cc1csc(SCc2nnc(-c3ccccc3Br)o2)n1 | – | 6.5 | – | – | 15.7 | – | 14.2 | 8.2 | 17.1 | –
CC(=O)O[C@]1(C(C)=O)CCC2C3C[C@H](C)C4=CC(=O)CC[C@]4(C)C3CC[C@@]21C (stereo not given in full) | – | · | · | · | · | · | · | · | · | ·
COc1ccc2cc3cc(C(=O)N4CCCCC4C)oc3nc2c1 (stereo not given) | – | 10.6 | – | – | 14.0 | – | 10.1 | 5.3 | 17.3 | –
CCCC(=O)Nc1ccc(Oc2ccc(NC(=O)CCC)cc2)cc1 | – | – | – | – | – | – | · | · | · | ·
CCOc1ccc(/C=N/NC(=O)Nc2ccccc2)cc1 | – | 6.6 | – | – | 18.5 | – | 9.2 | 5.2 | 19.6 | –
CC(C)(C)CCN1CCC[C@H](NC(=O)COc2ccc(F)c(Cl)c2)C1 | – | · | – | · | – | – | · | · | · | ·
COc1ccc(-c2nnc(SCc3c(F)cccc3F)n2N)cc1 | – | 7.5 | – | · | 13 | – | 14 | 6.2 | 15 | –
O=C(CNC(=O)c1ccc2c(c1)OCO2)NCCOc1ccc(Cl)cc1 | – | – | – | – | – | – | · | · | · | ·
Cc1cc(NC(=O)CSc2nc(C3CC3)nc3sc(C)c(C)c23)no1 | – | – | – | – | – | – | · | · | · | ·
O=C(NC1=NCCS1)c1ccccc1Br | – | – | – | · | – | – | · | · | · | ·
